Reference: ChEMBL document CHEMBL3988442, “University of Dundee, Small-Polar-MMV Screening Library” (2021)

Biological target: AMP-activated protein kinase, AMPK (Homo sapiens) (UniProt P54646+O43741+P54619+Q9UGJ0+Q9Y478+Q13131+Q9UGI9)
Assay: AMP-dependent Kinase enzyme assay. An in vitro enzyme assay that detects ADP turnover that is directly proportional to AMPK activity. This uses naive AMPK that is activated during the assay with MK-8722
Assay type: functional
Parameters: scale not given: direction of the effect not stated beside the values
Details: 30 µM

SMILES	Percent Effect [%]
CC(C)c1cc(C(=O)N(Cc2ccncc2)CC2CCCO2)no1 (centres undefined)	-4.12
O=C(NC1CCCN(Cc2c(F)cccc2F)C1)c1cnccn1 (centres undefined)	6.06
CC(O)CN1CCN(Cc2coc(-c3ccccc3Cl)n2)CC1 (centres undefined)	-13.3
Cc1nn(CCC(=O)NC2CCCOC2)c(C)c1C (centres undefined)	12.2
CCCC(=O)NC1CCCN(c2cncc(Br)c2)C1 (centres undefined)	22.4
NC(=O)CN1C[C@@H](c2ccccc2F)[C@@]2(CCCCC(=O)N2)C1	15.1
COCCN1CCCC2(CCN(c3cc(C)c(C#N)c(C)n3)C2)C1=O (centres undefined)	-7.22
COc1ccc(NC(=O)c2cnc(C3CCN(C(C)=O)C3)nc2C)cc1 (centres undefined)	-1.66
CCN(CC)c1ncccc1CNCc1ccc(-c2ccn[nH]2)s1	1.23
COc1cccc(C)c1C(=O)N1CCc2ncnc(NCCO)c2CC1	-1.45
COc1ccc2c(c1OC)Cc1c-2nc(N)c(C#N)c1C1CCOC1 (centres undefined)	24.3
O=C(C1CC(c2ccccc2)=NO1)N1CCc2ccccc21 (centres undefined)	13.9
COc1ccc(CCN(C)C(=O)CN2C(=O)OC[C@@H]2C(C)C)cc1OC	4.03
NC(=O)c1cn[nH]c1NC(=O)c1ccc2c(c1)OCO2	5.07
Cc1ccc(C(=O)NC2CCN(C)CC2)cc1N(C)S(C)(=O)=O	-1.82
Cc1ccccc1C(NC(=O)CCCS(C)(=O)=O)C(C)(C)C (centres undefined)	7.1
c1cnc(N2CCC(c3nccn3CC3CC3)CC2)nc1	9.63
Cc1noc(C(C)C)c1C(=O)N1CCC(n2cccn2)CC1	4.03
Cc1ccc(-c2nc(C(=O)N(C)CC(=O)N(C)C)cs2)c(C)c1	-3.64
